The values below come from PubChem BioAssay (NCATS).

Where “and” joins values, the source holds several entries; their conditions need not be identical. Equal values may be shown once. Inconclusive results are not listed. The source holds several records for some structures; these can differ, active in one and inactive in another. Calls of active or inactive are those of the source. Unless noted, the call rests on the fitted dose curve; in most records, active means well fitted curve in the direction sought with a large enough effect; inconclusive means small, poorly fitted or top-dose-only effect, or another doubt; inactive means no such curve, though single readings can be large; an effect the other way counts as inactive or inconclusive.

Experiment [1] is described as follows: Cell Proliferation Assay Versus the ED40515 IL2 Independent ATL cell lines (AID 1053194; calls by dose curve). To be noted: ED40515 IL2-independent ATL cells. A digest of the protocol: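 CellTiter-Glo luminescence, read after 15 min at RT, gave viability of IL-2-free ED40515 cells (1000/well, RPMI plus 5% FBS) following 48 h drug exposure at 37C. Control wells held DMSO or 9.2 uM bortezomib.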

The nature of experiment [2]: High-throughput drug toxicity screening in the BPDCN cell line Gen2.2 (AID 1224824; call rule not given here;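 further: cells exposed to compounds for 48 h before reading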). To be noted: Gen2.2 BPDCN cells; at 45.8 µM (top of the series) unless noted. In short, it runs like this:
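Gen2.2, 500 cells/well, phenol red-free RPMI/10% FBS/Pen-Strep; 48 h cpd, 37 °C/5% CO2; CTG lum, 15 min RT. Norm: DMSO = 100%, bortezomib 9.2 uM final = 0%.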

The nature of experiment [3]: High-throughput drug toxicity screening in the BPDCN cell line Cal-1 (AID 1224825; call rule not given here). The following applies: Cal-1 BPDCN cell viability, qHTS; at 45.8 µM (top of the series) unless noted. In short, it runs like this: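 Percent activity derived from CellTiter-Glo luminescence, scaling DMSO to 100% and 9.2 uM final bortezomib to 0%. BPDCN Cal-1 cells (500/well, RPMI plus 10% FBS) incubated with compounds 48 hours at 37C before reading.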
For orientation: Quantitative high-throughput screening tests each substance at several concentrations.

Experiment [4] is described as follows: qHTS assay for measurement of the activity of small molecule inhibitors on Zika virus induced Caspase-3 activity in human iPSC derived neural progenitor cells (hNPCs) (AID 1224857). Further: nearly all actives have a fitted effect of over 65% in size. Further: potency means the concentration at half of the fitted maximal effect. The following applies: hNPCs ZIKV-induced caspase-3/7, Caspase-Glo luminescence, 6 h; series mostly up to 45.7 µM. A digest of the protocol: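 Pretreat hNPCs with compound 1 h; infect ZIKV 2 FFU/cell; 6 h 37 C, 5% CO2; Caspase-Glo 3/7, 30 min RT; luminescence; normalize to no-virus and virus-only wells.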

The nature of experiment [5]: qHTS assay for measurement of the activity of small molecule inhibitors on Zika virus induced Caspase-3 activity in human astrocytoma cells (AID 1224859).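 Further: plate controls were ZIKV-infected untreated cells for no effect and uninfected cells for full effect.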 The following applies: SNB-19 ZIKV-induced caspase-3/7, luminescence, 6 h; series mostly up to 45.7 µM. A digest of the protocol:
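Human SNB-19 astrocytoma cells in RPMI 1640 with 10% FBS receive compound one hour ahead of Zika virus at 2 FFU/cell. After 6 h infection, caspase-3/7 activity is detected by Caspase-Glo luminescence.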

Experiment [6] in a line: qHTS Screen of the MIPE 4.0 Collection Against Ewings Sarcoma (RDES) (AID 1259252). Further: nearly all actives have a fitted effect of over 35% in size. Further: potency means the concentration at half of the fitted maximal effect. The following applies: RD-ES Ewing sarcoma viability, CellTiter-Glo, 48 h; series mostly up to 45.8 µM. A digest of the protocol:
(§1)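 Cells plated in serum-containing RPMI (5% FBS) and treated with compound dilutions for 48 h. Readout luminescent viability; normalization relied on vehicle (no inhibition) and media-only columns (full inhibition).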

The nature of experiment [7]: qHTS Screen of the MIPE 4.0 Collection Against Ewings Sarcoma (TC71) (AID 1259253). Further: nearly all actives have a fitted effect of over 40% in size. Further: potency means the concentration at half of the fitted maximal effect. The following applies: TC71 Ewing sarcoma viability, CellTiter-Glo, 48 h; series mostly up to 45.8 µM. In short, it runs like this:
as §1

The nature of experiment [8]: Identifying Small Molecule Inhibitors of Pancreatic Cancer Stem Cells (SN12C, Adherent) (AID 1259358).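 Further: cell survival measured after 48 h of compound exposure.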 Further: potency means the concentration at half of the fitted maximal effect. To be noted: viability/growth inhibition; series mostly up to 46.1 µM. In short, it runs like this: (§2)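 Pre-formed 14-day tumor spheroids or adherent cells dosed and incubated 48 h, 37C, 5% CO2. Viability assessed by CellTiter-Glo.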
A short description of experiment [9]: Identifying Small Molecule Inhibitors of Pancreatic Cancer Stem Cells (SN12C, Spheroid) (AID 1259360). Further: potency means the concentration at half of the fitted maximal effect.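 On viability (% of control): 100% = DMSO-treated cells and 0% = wells without cells.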 The following applies: Potency: SN12C spheroid viability; series mostly up to 46.1 µM. A digest of the protocol:
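Spheroids grown 14 days in stem cell media on hydrogel-coated nonadherent plates; 2D lines seeded directly. Compounds added after 4 h attachment, 48 h at 37C, 5% CO2; CellTiter-Glo luminescence normalized to DMSO (no inhibition) and no-cell wells (full inhibition).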

Experiment [10] in a line: Identifying Small Molecule Inhibitors of Pancreatic Cancer Stem Cells (A278, Adherent) (AID 1259361). Further: nearly all actives have a fitted effect of over 35% in size.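 On viability (% of control): 100% = DMSO-treated cells and 0% = cell-free media-only wells.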 The following applies: series mostly up to 46.1 µM. In short, it runs like this: as §2
Experiment [11] can be described thus: P-glycoprotein substrates identified in KB-3-1 adenocarcinoma cell line, qHTS therapeutic library screen (AID 1346986). Further: nearly all actives have a fitted effect of over 60% in size. To be noted: KB-3-1 parental cells viability, CellTiter-Glo, 72 h; series mostly up to 44.5 µM. A digest of the protocol: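 Viability read by CellTiter-Glo after 72 h compound exposure in dose-response of KB-3-1 and KB-8-5-11 (P-gp-high) cells. Hits needed AC50 < 10 uM, >50% maximum response and curve class -1.1 to -2.4. Cherry-picks retested ± tariquidar, including pcDNA/MDR-19 HEK-293 pair.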

Experiment [12] in a line: P-glycoprotein substrates identified in KB-8-5-11 adenocarcinoma cell line, qHTS therapeutic library screen (AID 1346987). Further: nearly all actives have a fitted effect of over 65% in size. Further: potency means the concentration at half of the fitted maximal effect. The following applies: KB-8-5-11 (P-gp overexpressing) viability, CellTiter-Glo, 72 h; series mostly up to 44.5 µM. In short, it runs like this:
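Compounds are pinned in dose-response onto KB-8-5-11 cells (500 cells/well, colchicine-free medium) and left 72 h at 37 degree C. CellTiter-Glo luminescence then yields AC50 values.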

A short description of experiment [13]: Identifying Small Molecule Inhibitors of Pancreatic Cancer Stem Cells (Panc1, Adherent) (AID 1259362). Further: potency means the concentration at half of the fitted maximal effect.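 On viability, % of control: compound exposure lasted 48 h before the viability read; plate controls were DMSO-treated cells for no effect and cell-free media wells for full effect.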 The following applies: Potency: viability; series mostly up to 46.1 µM. In short, it runs like this: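 Cytotoxicity read by CellTiter-Glo luminescence after 48 h compound exposure at 37C; percent activity scaled between DMSO-treated cells and cell-free wells. Spheroid formats used cells pre-formed 14 days in stem cell media on hydrogel.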

A short description of experiment [14]: Cell Proliferation Assay Versus the ED40515 IL2 Dependent ATL cell lines (AID 1053195; calls by dose curve). The following applies: ED40515 IL2-dependent ATL cells. A digest of the protocol:
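CellTiter-Glo luminescence (15 min, RT) measured viability after 48 hours at 37C; cells were ED40515 +IL2, 1000/well, in phenol red-free RPMI with 5% FBS. Controls: DMSO and 9.2 uM bortezomib.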

Experiment [15] can be described thus: qHTS Screen of the MIPE 4.0 Collection Against Ewings Sarcoma (EW8) (AID 1259255). Further: nearly all actives have a fitted effect of over 35% in size. Further: potency means the concentration at half of the fitted maximal effect.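 On viability: 100% = DMSO-treated cells and 0% = medium-only wells without cells.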 The following applies: EW8 Ewing sarcoma viability, CellTiter-Glo, 48 h; series mostly up to 45.8 µM. In short, it runs like this: as §1
A short description of experiment [16]: qHTS Screen of the MIPE 4.0 Collection Against Ewings Sarcoma (TC32) (AID 1259256). Further: nearly all actives have a fitted effect of over 45% in size. Further: potency means the concentration at half of the fitted maximal effect. The following applies: TC32 Ewing sarcoma viability, CellTiter-Glo, 48 h; series mostly up to 45.8 µM. A digest of the protocol: as §1
The nature of experiment [17]: qHTS assay to identify small molecule inhibitors of chordoma cells - UCH-1 (AID 1259355). Further: on the % scale 0 is the no-effect control and ±100 the full control effect; nearly all actives have a fitted effect of over 55% in size. To be noted: UCH-1 chordoma viability, CellTiter-Glo, 48 h, combination, with auranofin plus four topoisomerase inhibitors; series mostly up to 46.1 µM. In short, it runs like this:
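800 cells/well, overnight attach; compounds pinned at 15 concs, then auranofin/camptothecin/doxorubicin/rubitecan/topotecan combo added; 48hr 37 C, 5% CO2; CellTiter-Glo, 30min RT, luminescence.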

Experiment [18] is described as follows: Natriuretic polypeptide receptor (hNpr1) antagonism - Pilot counterscreen GloSensor control cell line (AID 1347045; calls by dose curve; further: on the % scale 0 is the no-effect control and ±100 the full control effect). The following applies: HEK293 cGMP GloSensor cells, SNP-stimulated luminescence, 20 min; series mostly up to 38.3 µM. In short, it runs like this:
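Control counterscreen: luciferase cGMP-biosensor HEK293 cells (no Npr1) received compound for 30 min at room temperature after GloSensor substrate loading. Luminescence was measured before and 20 min after soluble guanylyl cyclase activation by 50 uM nitroprusside.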
Background: The purpose of a counterscreen is to sort out artefacts and off-target activity.

`CCN(CC)CCCC(C)Nc1nc(C)cc(Nc2ccc3nc(C)cc(N)c3c2)n1` (stereo unspecified): the Potency in [1] was 26.4 µM (active). The cell viability, % of control (lower = more cytotoxic) in experiment [2] is 55.4%. Also, the viability (% of control) in [3] came to 74.8%. Moreover, the Potency entry in [4], in [5], in experiment [6], in [7], in experiment [8] and in experiment [9] was “inactive” in each case. The Potency entry in experiment [11] and in experiment [12] was “inactive” in each case. Also, in experiment [10], the IC50 (viability decrease) entry was “inactive”.
Consider `Cc1ccnc(NS(=O)(=O)c2ccc(NC(=O)Nc3ccc(S(=O)(=O)Nc4nccc(C)n4)cc3)cc2)n1`, for which the Potency in experiment [1] was 6.62 µM (active); in experiment [9], 18.7 µM (active); in experiment [13] it was 0.0235 µM (active); in experiment [12], 14.8 µM (active) and inactive. Moreover, the cell viability, % of control (lower = more cytotoxic) in experiment [2] is 75.2%. In experiment [3], this molecule came in with a viability (% of control) of 24.4%. The Potency result in [4], in experiment [5] and in experiment [11] was “inactive” in each case.
`COc1ccc2c3n(c(=NC(=O)c4cccnc4)nc2c1OC)CCN3`: the Potency was 23.5 µM (active) in [1]; 4.18 µM (active) in [14]; 2.09 µM (active) in [6]; 10.5 µM (active) in [7]; 20.9 µM (active) in experiment [15]; 8.33 µM (active) in experiment [16]. For the same molecule, the Potency in [8] was 3.72 µM (active); in [9], 5.9 µM (active); in experiment [13] it was 2.35 µM (active); in [12] it was 651 nM (active). Besides, the viability (% of control) in experiment [3] stood at 12.7%. The Potency result in experiment [4] and in [5] was “inactive” each time.
Turning to `OC(CN1CCC(Cc2ccc(F)cc2)CC1)c1ccc(Cl)cc1` (stereo unspecified), the Potency in experiment [1] is 26.4 µM (active). Besides, in experiment [2], the cell viability, % of control (lower = more cytotoxic) worked out at 156%. Also, the viability (% of control) in experiment [3] stood at 99.3%. Also, the Potency result in [4], in [6], in experiment [15], in experiment [16], in experiment [8] and in experiment [9] was “inactive” in each case. Moreover, the Potency entry in experiment [12] was “inactive”. In addition, the activity, negative = inhibition in [17] was 16.1% [at 9.21 µM] (inactive). The IC50 (viability decrease) result in [10] is “inactive”. For the same molecule, the outcome in experiment [18] was inactive.
Consider `Nc1ncnc2nc(-c3ccc(N4CCOCC4)nc3)cc(-c3cccc(Br)c3)c12`, for which the Potency in experiment [1] was 29.6 µM (active); in experiment [7] it was 20.9 µM (active); in experiment [15] it was 33.2 µM (active). Besides, the cell viability, % of control (lower = more cytotoxic) in experiment [2] was 76%. For the same molecule, in experiment [3], the viability (% of control) was found to be 55.4%. For the same molecule, the Potency result in experiment [4], in experiment [5], in experiment [8], in [13], in experiment [11] and in experiment [12] was “inactive” in each case. The IC50 (viability decrease) in [10] was 26.4 µM (active). Moreover, the molecule was called inactive in experiment [18].
With `C[C@]1(c2nc3c(C(N)=O)cccc3[nH]2)CCCN1`, the results for the Potency in experiment [1], in experiment [14] and in experiment [16] were 16.6 µM (active), 16.6 µM (active) and 18.7 µM (active), respectively. Besides, the cell viability, % of control (lower = more cytotoxic) in experiment [2] was 50.9%. In addition, the viability (% of control) in experiment [3] was determined as 88%. In addition, the Potency entry in experiment [4], in [7], in [15], in experiment [8] and in experiment [12] was “inactive” each time. In addition, the IC50 (viability decrease) in experiment [10] was 18.7 µM (active).
As to `Cc1oncc1C(=O)Nc1ccc(C(F)(F)F)cc1`, the Potency in experiment [1] is 14.8 µM (active); in [4], “inactive and 2.64 µM (active)”; in experiment [6] it was 8.33 µM (active); in experiment [7], 18.7 µM (active); in experiment [15], 20.9 µM (active). Moreover, in experiment [2], the cell viability, % of control (lower = more cytotoxic) came to 32.8%. The molecule also had a viability (% of control) in experiment [3] of 63.8%. The Potency result in experiment [17] was “inactive”. Also, the IC50 (viability decrease) in experiment [10] was 11.8 µM (active). Besides, the molecule was classed as inactive in experiment [18].
